Test results as given in PubChem BioAssay (NCI).
The panel holds about 79,000 compounds, 15% with a hit somewhere; the sample as a whole holds those more often. No stated cut-off is given here; in the data, active means growth inhibition above about 70%; inactive means the rest.

Assays:
[1] = NCI Yeast Anticancer Drug Screen. Data for the rad50 strain (AID 155);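 further: 0% = growth of vehicle-only cultures of the same strain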; conditions: S. cerevisiae rad50 strain growth inhibition; at 50.0 µM; hits give high values
Method in brief: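 Genetically altered yeast (DNA repair pathway); compound treatment; growth inhibition vs vehicle ctrl.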

[2] = NCI Yeast Anticancer Drug Screen. Data for the mec2-1 strain (AID 157); conditions: S. cerevisiae mec2-1 strain, at 50.0 µM, hits give high values
Method in brief: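 Strain: mec2-1 (DNA repair/cell cycle alteration). Compound exposure, then growth measured; inhibition expressed relative to vehicle.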

[3] = NCI Yeast Anticancer Drug Screen. Data for the sgs1 mgt1 strain (AID 161);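 further: 0% = growth of cultures given vehicle only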; conditions: S. cerevisiae sgs1 mgt1 strain, at 50.0 µM, hits give high values
Method in brief: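 Read-out: growth inhibition vs vehicle controls. Cells: mutant yeast strain deficient in DNA damage repair.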

[4] = NCI Yeast Anticancer Drug Screen. Data for the cln2 rad14 strain (AID 165);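 further: 0% = growth equal to vehicle treated cultures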; conditions: S. cerevisiae cln2 rad14 strain, at 50.0 µM, hits give high values
Method in brief: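 Compounds are applied to the cln2 rad14 yeast strain, and growth is then compared with that of vehicle-treated cultures to give inhibition.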

[5] = NCI Yeast Anticancer Drug Screen. Data for the bub3 strain (AID 167); conditions: S. cerevisiae bub3 mutant strain, at 50.0 µM, hits give high values
Method in brief: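 Yeast carrying a defined mutation is treated with each compound, and growth is compared with that of vehicle-exposed cells to give inhibition.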

[6] = NCI Yeast Anticancer Drug Screen. Data for the mlh1 rad18 strain (AID 175); conditions: S. cerevisiae mlh1 rad18 strain growth inhibition; at 50.0 µM; hits give high values
Method in brief: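 Read-out is yeast growth inhibition, calculated against vehicle-only controls. The compound was applied to a strain engineered with DNA damage repair alterations.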

Measured: growth inhibition

COc1ccc(S(=O)(=O)N(CC(=O)O)c2ccccc2)cc1
inactive: [1] -19.3% | [2] -6% | [3] -4.35% | [4] -6.15% | [5] -7.75% | [6] -0.7%

O=[N+]([O-])c1cccc(SNSc2cccc([N+](=O)[O-])c2)c1
inactive: [1] 29% | [2] 12.8% | [3] 8.4% | [4] -35.5% | [5] 9.8% | [6] 23.8%

c1ccc2c(c1)c1ccccc1n2Cn1c2ccccc2c2ccccc21
inactive: [1] -1.1% | [2] -1.2% | [3] -48.5% | [4] -27.9% | [5] 11.3% | [6] 4.85%

CC(C)C(NC(=O)C1CSC(C)(C)N1C=O)C(N)=O (centres undefined)
inactive: [1] -5.2% | [2] -31.6% | [3] 12.3% | [4] -6.7% | [5] 36.7% | [6] -25.2%

O=CC1OC(c2ccccc2)OC1C1OC(c2ccccc2)OC1C=O (centres undefined)
inactive: [1] 19.4% | [2] 13.7% | [3] 19.2% | [4] -22.6% | [5] 17.9% | [6] 22.8%

CC(O)CNC(C)(C)CN (centres undefined)
inactive: [1] -7.45% | [2] -15.5% | [3] -10.4% | [4] 4.4% | [5] -18.8% | [6] -4%

CCSc1cc(N)ncn1
inactive: [1] -39.6% | [2] -18.6% | [3] -11.5% | [4] -4.15% | [5] -14% | [6] -9.75%

COC(=O)c1ccc(Cl)cc1
inactive: [1] 19.4% | [2] -3.2% | [3] -8.8% | [4] 14.3% | [5] 14.5% | [6] 2.45%

CCOC(=O)C1=C(Nc2ccc(F)cc2)C(=O)N(CC)C1
inactive: [1] 1.3% | [2] -15.3% | [3] 24.4% | [4] -6.45% | [5] 19.9% | [6] 21.4%

CC1CCC(CC(N)=O)C1(C)C (centres undefined)
inactive: [1] 11.8% | [2] -7.15% | [3] 2.75% | [4] -22.2% | [5] 2.85% | [6] 0.35%

NC1(c2ccccc2)C2CC3CC(C2)CC1C3 (centres undefined)
inactive: [1] 14.1% | [2] 1% | [3] -9.1% | [4] -48.8% | [5] 7.25% | [6] 3.7%

CN(C)CC(CCC(=O)c1ccccc1)C(=O)c1ccccc1 (centres undefined)
inactive: [1] 8.05% | [2] 15.8% | [3] 26.2% | [4] -45.8% | [5] 14.2% | [6] 5.5%

O=C(O)Cn1ccc(=O)c2cc([N+](=O)[O-])ccc21
inactive: [1] 41% | [2] 15.4% | [3] -11.1% | [4] 12.7% | [5] 24.9% | [6] -49%

Cn1c(CC(O)(C(F)(F)Cl)C(F)(F)Cl)cc(=O)n1-c1ccccc1
inactive: [1] 41.6% | [2] 1.3% | [3] 8.7% | [4] 6.25% | [5] 7% | [6] 7.2%

COC1(OC)C(c2ccco2)C(C#N)(C#N)C1(OC)OC (centres undefined)
inactive: [1] -5.65% | [2] -1.95% | [3] -8.05% | [4] -38% | [5] -4.85% | [6] -0.9%

CC(NCc1cc(O)c(CNC(C)c2ccccc2)cc1O)c1ccccc1 (centres undefined)
inactive: [1] 4.55% | [2] 0.4% | [3] 17.1% | [4] 25.2% | [5] 12.4% | [6] 1.95%

CCOC(=O)Cc1cc(=O)oc2cc(O)ccc12
inactive: [1] -22.9% | [2] 2.3% | [3] 4.1% | [4] 22.7% | [5] -1.8% | [6] -1.1%

C/C(=N\NC(N)=S)c1sc(-n2nc(-c3ccccc3)cc2-c2ccccc2)nc1C
inactive: [1] 4.65% | [2] -18.2% | [3] 12.2% | [4] 0.25% | [5] 26.6% | [6] 15.7%

COc1ccc(OC)c(CSc2ccc(OC)c(OC)c2)c1
inactive: [1] 18.7% | [2] 31.9% | [3] 43.8% | [4] 13.8% | [5] 57.9% | [6] 33%
